In experiment [1] the target is Glutathione peroxidase 1 (Homo sapiens) (UniProt P07203). Kind of experiment: Primary qHTS Assay for Inhibitors of Recombinant Selenoprotein Glutathione Peroxidase 1 (GPX1) (AID 1845191). For activity, negative = inhibition: % is set by controls: 0 for no effect and ±100 for the full control effect. Note: nearly all actives have a fitted effect of over 65% in size. Summed up:
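GR-coupled readout: NADPH consumption tracked by fluorescence, ex 340/em 450 nm, at t=0 and after 15 min at RT. Final mix 10 nM GPX1, 1 mM GSH, 0.5 mM CHP, 0.5 mM NADPH, 100 nM GR, 0.01% BSA, following 30 min enzyme–compound preincubation.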
For orientation: qHTS replaces the single test concentration by a dilution series.

Experiment [2] concerns the target Phospholipid hydroperoxide glutathione peroxidase GPX4 (Homo sapiens) (UniProt P36969). Kind of experiment: Primary qHTS Assay for Inhibitors of Recombinant Selenoprotein Glutathione Peroxidase 4 (GPX4) (AID 1845192). For activity change, negative = inhibition: series mostly up to about 50 µM; % is set by controls: 0 for no effect and ±100 for the full control effect. Note: nearly all actives have a fitted effect of over 65% in size. Summed up:
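Steps: GPX4 plus compound, 30 min RT; add GR/GSH/NADPH master mix; start with cumene hydroperoxide; read 340/450 nm fluorescence at 0 and 15 min. Finals were 200 nM GPX4, 1 mM GSH, 0.5 mM CHP, 0.5 mM NADPH, 100 nM GR.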

For experiment [3], the target named is Luciferin 4-monooxygenase (Photinus pyralis) (UniProt P08659). Kind of experiment: Primary firefly luciferase (FLuc) qHTS assay for identification of artifact compounds. (AID 1845220).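 For activity change, negative = inhibition: series mostly up to about 54 µM; plate controls were DMSO vehicle for no effect and no enzyme for full effect.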 Note: nearly all actives have a fitted effect of over 60% in size. Summed up: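 Titrated compounds were incubated 15 min at RT, protected from light, with luciferin and ATP at 10 uM; reaction started with 10 nM FLuc, luminescence imaged at 5 min, and concentration-response fitted by Hill equation.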

The nature of experiment [4]: Primary fluorescence-based thiol-reactive (MSTI) qHTS assay for identification of artifact compounds. (AID 1845221).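 For activity change, negative = thiol reactive: series mostly up to about 54 µM; thiol-reactive compounds lower the probe fluorescence signal.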 Note: nearly all actives have a fitted effect of over 65% in size. Note: potency is the fitted concentration of half-maximal effect. In a few lines: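 Curve-fitted percent inhibition (4-parameter Hill) derived from fluorescence, Ex 525/Em 598 nm, scaled with Acetyl-MSTI and MSTI; 1 h incubation at room temperature.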
Experiment [5] concerns Nanoluciferase (engineered Oplophorus gracilirostris luciferase). Kind of experiment: Primary Nanoluciferase (NLuc) qHTS assay for identification of artifact compounds. (AID 1845222).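 Note: NLuc secreted into diluted conditioned medium of S16 cells; series mostly up to about 54 µM; 0% = DMSO and -100% = no enzyme.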 In a few lines:
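qHTS format, against NLuc in S16 cell-conditioned medium. Nano-Glo substrate 1:100 was added after 15 min at room temperature. Luminescence was taken after a further 5 min.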

The structures appear in SMILES notation. Values without a mark were called inactive. Results filed as inconclusive are left out. Activity calls are given as the source filed them. Calls come from the whole dose curve; as a rule, active = well fitted curve in the direction sought with a large enough effect; inconclusive = small, poorly fitted or top-dose-only effect, or another doubt; inactive = no such curve, though single readings can be large; an effect the other way counts as inactive or inconclusive.

Sequence of Phospholipid hydroperoxide glutathione peroxidase GPX4 (Homo sapiens) (P36969 whole entry, looked up): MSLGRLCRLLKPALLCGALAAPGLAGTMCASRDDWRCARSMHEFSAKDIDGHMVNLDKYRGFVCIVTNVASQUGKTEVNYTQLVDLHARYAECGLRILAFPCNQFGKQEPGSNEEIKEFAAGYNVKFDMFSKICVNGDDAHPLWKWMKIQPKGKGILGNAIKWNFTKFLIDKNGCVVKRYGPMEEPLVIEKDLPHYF
Sequence of Glutathione peroxidase 1 (Homo sapiens) (P07203 whole entry, looked up): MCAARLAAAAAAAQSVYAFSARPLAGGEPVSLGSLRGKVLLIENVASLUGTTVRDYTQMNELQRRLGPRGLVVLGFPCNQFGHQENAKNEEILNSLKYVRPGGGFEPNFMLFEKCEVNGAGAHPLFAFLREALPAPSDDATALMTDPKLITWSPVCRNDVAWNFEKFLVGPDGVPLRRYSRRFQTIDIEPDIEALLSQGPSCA

For `COc1ccc(OC)c(C2C(C#N)=C(N)Oc3n[nH]c(-c4ccc5ccccc5c4)c32)c1` (stereo not drawn), the Potency entry in experiment [1], in experiment [2], in experiment [3] and in experiment [4] was “inactive” in each case.
`CC(=O)OCC1OC(OC2COC(OC3COC(OC4C(OC5C(CO)OC(OC6CCC7(C)C(CCC8(C)C7CC=C7C9CC(C)(C)CCC9(C(=O)OC9OC(CO)C(O)C(O)C9OC9OCC(OC%10OCC(O)(CO)C%10O)C(O)C9O)C(O)CC78C)C6(C)C)C(O)C5O)OCC(O)C4O)C(O)C3O)C(O)C2O)C(OC(=O)/C=C/c2ccccc2)C(O)C1OC(C)=O` (stereo not drawn): the Potency entry in experiment [1] and in experiment [2] was “inactive” in each case. Also, the activity change, negative = inhibition in experiment [3] was 4.52% [at 6.45 µM]. For the same molecule, the activity change, negative = thiol reactive in experiment [4] is 153% [at 6.41 µM]. Further, in experiment [5], the activity, negative = inhibition is 4.35% [at 6.45 µM].
`CC1(C)CC[C@]2(C(=O)O[C@@H]3O[C@H](CO[C@@H]4O[C@H](CO)[C@@H](O)[C@H](O)[C@H]4O)[C@@H](O)[C@H](O[C@@H]4O[C@H](CO)[C@@H](O)[C@H](O)[C@H]4O)[C@H]3O)CC[C@]3(C)C(=CCC4[C@@]5(C)CC[C@H](O[C@@H]6OC[C@@H](O)[C@H](O)[C@H]6O)[C@@](C)(C(=O)O)C5CC[C@]43C)[C@@H]2C1` (stereo partly drawn): the Potency result in experiment [1] and in experiment [2] was “inactive” throughout. Further, in experiment [3], the outcome is “inactive [at 11.6 µM]”. Besides, the activity change, negative = thiol reactive in experiment [4] is 183% [at 11.5 µM]. Further, in experiment [5], the activity, negative = inhibition was 1.63% [at 11.6 µM].
As to `CCc1cc(CC[C@]2(C3CCCC3)CC(O)=C(Cc3nc4nc(C)cc(C)n4n3)C(=O)O2)cc(CC)n1`, the Potency entry in experiment [1], in experiment [2], in experiment [3], in experiment [4] and in experiment [5] was “inactive” throughout.
On to `CCC(C)/C=C(C)/C=C/C1=CC2=C(Cl)C(=O)C(C)(OC(C)=O)C(=O)C2=CN1C(CCC(=O)O)C(=O)O` (stereo not drawn), for which the Potency entry in experiment [1], in experiment [2] and in experiment [3] was “inactive” in each case. For the same molecule, the Potency in experiment [4] is 367 nM (active).
With `CC(C/C=C/C(C)(C)O)C1CCC(C)(O)C(O)C1` (stereo not drawn), the Potency entry in experiment [1], in experiment [2], in experiment [3], in experiment [4] and in experiment [5] was “inactive” in each case.
Take `O=C(NCC(=O)N1CCCC1)Nc1ccc2ccccc2c1`: the Potency entry in experiment [1], in experiment [2], in experiment [3], in experiment [4] and in experiment [5] was “inactive” each time.
`CC1(C)CC[C@]2(C(=O)O[C@@H]3O[C@H](CO)[C@@H](O)[C@H](O)[C@H]3O)CC[C@]3(C)C(=CCC4[C@@]5(C)CC[C@H](OC6OC(C(=O)O)C(OC7OC(CO)C(O)C(O)C7O)C(O)C6O)C(C)(C)C5CC[C@]43C)C2C1` (stereo partly drawn): the Potency entry in experiment [1] and in experiment [2] was “inactive” throughout. In experiment [3], the activity change, negative = inhibition was -0.627% [at 11.6 µM]. Besides, the activity change, negative = thiol reactive in experiment [4] is 280% [at 11.5 µM]. In addition, the activity, negative = inhibition in experiment [5] is 0% [at 11.6 µM].
As to `COc1cc(C)c(C(=O)NC2C(C)OC(OC3CCC(C)C4C3C=C(C)C3/C(C)=C\CC/C(C)=C/C5(C)C=C(C(=O)O)C(C)CC56OC(=O)/C(=C(\O)C34C)C6=O)C(O)C2(C)O)c(O)c1` (stereo not drawn), the Potency entry in experiment [1] and in experiment [2] was “inactive” throughout. In addition, the outcome in experiment [3] is “inactive [at 11.6 µM]”. Further, the activity change, negative = thiol reactive in experiment [4] is 188% [at 11.5 µM]. Also, in experiment [5], the activity, negative = inhibition was 4.93% [at 11.6 µM].

Source of the values: PubChem BioAssay (NCATS).
